ClpP mod = qHTS Assay for Activators of ClpP; ATP-dependent Clp protease proteolytic subunit (Bacillus subtilis (strain 168)), P80244; purified B. subtilis ClpP, FRET peptide cleavage, 20 min; Potency, µM (top dose mostly 57.5 µM), for inactives: top-dose activity change, negative = active; 340,000 compounds, 1.9% hits; active = well fitted falling curve with a large enough effect; inconclusive = small, poorly fitted or top-dose-only effect; inactive = no such curve, though single readings can be large or run the other way; also: potency is read from the fitted curve at half-maximal effect; the source files actives as falling curves though it sought activators and does not explain the sign; nearly all actives have a fitted effect of over 65% in size
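FRET quenching reversal measured ClpP activation: 10 microg/mL B. subtilis ClpP at pH 8 with the FRET-FV decapeptide, read at 430 nm after 320 nm excitation. The 20-min minus 0-min signal was scaled between DMSO/no-enzyme wells and ADEP (5.8 microM final).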
TCR activator = activates T cell receptor signaling | primary human leukocytes, anti-CD3, IL-2 HTRF, 48 h | Potency, µM (series often up to 9.22 µM), for the others: at the top dose activation of IL-2 secretion, hits mostly activators | 330,000 tested, under 10 active | AID 504894; also: % of control where 0% means no effect
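Primary human leukocytes incubated 48 hr with anti-CD3 beads plus compound, without co-stimulation. Secreted IL-2 measured by HTRF (europium cryptate/d2 anti-IL-2 pair, 320 nm excitation, 665 nm emission).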
uPA generation = cell surface uPA generation inhibition; 330,000 compounds, 0.31% hits; cell surface uPA generation assay, qHTS; Potency, µM (doses to about 38.3 µM), inactives show top-dose activity change, negative = inhibition, actives largely listed as inhibitors; active = well fitted inhibition curve with a large enough effect; inconclusive = small, poorly fitted or top-dose-only effect; inactive = no such curve, though single readings can be large or run the other way; tested in mouse RAW 264.7 cells; also: potency is read from the fitted curve at half-maximal effect; % is scaled to controls: 0 for no effect and ±100 for the full control effect; nearly all actives have a fitted effect of over 55% in size
Sfp inh = blocks B. subtilis Sfp PPTase activity | Biochemical Sfp PPTase activity, qHTS | Potency, µM, inactives show largest response in the series, negative = inhibition, most hits filed as inhibitors | 310,000 compounds, 3.5% hits | AID 1490;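 also: the enzyme is Sfp with the accession as filed and its product quenches rhodamine fluorescence; potency is read from the fitted curve at half-maximal effect; 0% = enzyme reaction without inhibitor and -100% = no enzyme wells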
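Compounds were incubated with enzyme (final 15 nM) for 15 min at room temperature before substrate addition started the reaction. Fluorescence at 525 nm excitation, 598 nm emission was recorded immediately and after 30 minutes.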
* hit, by the source's call; ? = inconclusive; · = no result given; ! = not active in a repeat; [ ] = another dose, or the depositor's remark. In the library only some 4.2% were active in any assay of this set; here they are far more common. Unless noted, calls follow the shape of the dose curve; as a rule, active = well fitted curve in the direction sought with a large enough effect; inconclusive = small, poorly fitted or top-dose-only effect, or another doubt; inactive = no such curve, though single readings can be large; an effect the other way counts as inactive or inconclusive.

SMILES	ClpP mod	TCR activator	uPA generation	Sfp inh
CCCCCCCCCCCCCCCC(=O)OCC(COP(=O)(O)OCC[N+](C)(C)C)OC(=O)CCCCCCCCCCCCCCC (configuration not stated)	·	·	·	1%
CSc1oc(-c2cccs2)nc1S(=O)(=O)c1ccccc1	-27%	6%	-3%	89µM*
N#CC1=C(S)N(c2ccccc2)C(c2ccco2)NC1=O (configuration not stated)	·	1%	-2%	?
CCOc1ccc(S(=O)(=O)Nc2cc(Sc3ncn[nH]3)c3oc(=O)sc3c2)cc1	·	·	·	7.9µM*
Cn1ccnc1SCC(=O)c1cccc(Br)c1	-1%	-2%	·	-3%
CC(=O)Nc1ccc(-c2nnc(SCC(=O)c3ccc4c(c3)Cc3ccccc3-4)n2C)cc1	-14%	·	·	89µM*
Cc1c(C(=O)NCc2cccc(F)c2)oc2c1-c1[nH]ncc1CC2	28µM*	·	·	·
COC(=O)c1sc(NC(=O)c2ccco2)c(C#N)c1C	?	-4%	-3%	40µM*
CCCCOc1ccc(C2OC34CCCCC3C(C#N)(C#N)C2(C#N)C(=N)O4)cc1 (configuration not stated)	1%	2%	3%	8%
CCOC(=O)C1=CCN(S(=O)(=O)c2ccccc2Cl)C1c1cccc(Br)c1 (configuration not stated)	-2%	·	·	·
Cc1ccc(CNC(=O)CS(=O)(=O)Cc2nc(-c3ccccc3C)oc2C)cc1	18%	·	·	·
Cc1ccc2c(c1)c1ccc3c(c1n2C)C(=O)C=CC3=O	0%	12%	?	2.5µM*
COc1ccc2[nH]c(=O)c(CN(Cc3nnnn3Cc3ccccc3)CC3CCCO3)cc2c1 (configuration not stated)	28µM*	-1%	-5%	89µM*
Cc1cccc(CNC(=O)C2CCC(=O)N(CCc3cccc(F)c3)C2)n1 (configuration not stated)	-2%	-1%	1%	17%
CCC(C(=O)Nc1ccc(C(=O)OC)cc1)n1c(=O)c(-c2ccccc2NC(C)=O)nc2ccccc21 (configuration not stated)	-14%	·	·	·
O=C(NCc1n[nH]c(=S)n1-c1ccc(Cl)c(Cl)c1)c1cccs1	·	-6%	2%	89µM*
O=C(COc1ccccc1)NNC(=S)NC(=O)c1ccccc1	-2%	-70%	-11%	?
COC(=O)c1c(NC(=O)CN2CCN(C(=O)c3ccco3)CC2)c2c(C)cccc2n1C	-3%	-3%	3%	20µM*
NS(=O)(=O)c1ccc(NC(=S)NC(=O)c2ccco2)cc1	10µM*	4%	0%	45µM*!
O=S(=O)(c1ccc(S(=O)(=O)N2CCC(O)CC2)cc1)N1CCCC1	·	-2%	-1%	7%
CC1=C(C(=O)OCCOC(C)C)C(c2cccnc2)C2=C(CCCC2=O)N1 (configuration not stated)	?	-3%	10%	22%
O=C(Nc1cccc(-c2cn3ccccc3n2)c1)c1cccc(Cl)c1	-14%	4%	-7%	-12%
CCn1c(CNC(=O)c2ccc(OC)cc2)nnc1SCC(=O)Nc1cccc(C)c1C	-8%	·	·	·
Cc1ccc(S(=O)(=O)N2C[C@H]3C(=O)C[C@@H](c4ccccc4)N(S(=O)(=O)c4ccc(C)cc4)[C@H]3C[C@H]2c2ccc(Cl)cc2)cc1	-2%	·	·	·
CCOc1ccc(N2C(=O)CN(O)C=C3N=c4ccccc4=C32)cc1	·	·	·	4.5µM*
SMILES	ClpP mod	TCR activator	uPA generation	Sfp inh
O=C(O)c1ccc(NC(=S)NC(=O)c2ccc(-c3ccc(Br)cc3)o2)cc1	-6%	·	0%	45µM*
COc1cc(SC)ccc1C(=O)Nc1ncc(C)s1	-11%	-1%	3.5µM*	11%
CCN(CC)c1ccc(SS(=O)(=O)O)cc1	14µM*!	7%	-3%	45µM*
CC(c1ccccc1)C1CC(=O)N(Cc2ccco2)C1=O (configuration not stated)	3%	-2%	-1%	22µM*
COc1ccc(C2CC(=O)C(C(c3ccc(O)cc3)C3C(=O)CC(c4ccc(OC)cc4)CC3=O)C(=O)C2)cc1 (configuration not stated)	·	·	·	35µM*
CCCc1[nH]nc2c1C(c1ccc(OC)c(CSC3=NCCS3)c1)C(C#N)=C(N)O2 (configuration not stated)	-1%	4%	-1%	79µM*
COc1ccc(CNC(=O)c2ccc3c(c2)NC(=O)C(C)S3)cc1 (configuration not stated)	-1%	0%	3%	22µM*
Cc1ccc2c(c1)CCCN2C(=O)c1cnn2c1NC(=C1CC1)C=C2C(F)F	-2%	·	·	·
O=c1cc(CN2CCOCC2)c2ccc(O)c(O)c2o1	4%	13%	7%	45µM*
CCOC(=O)c1nn(-c2ccc(OCC)cc2)c2nc(CC(C)C)c(C#N)c(=O)n12	22µM*	-5%[46.1 µM]	-7%	50µM*
O=C(NNC(=S)Nc1ccc(F)cc1)c1cccc([N+](=O)[O-])c1	·	4%	4%	5%
COc1ccccc1CNC(=O)CSc1nc(-c2ccc(OC)c(OC)c2)cc(C(F)(F)F)n1	28µM*	·	·	·
CCOC(=O)N1CCN(S(=O)(=O)c2ccc(Cl)cc2)CC1	1%	4%	-12%	2%
COc1ccc(CNC(=O)CSc2nc(-c3ccccc3)cc(-c3cccs3)c2C#N)cc1	?	-1%	0%	-29%
CC1(C)CC(=O)C2=C(C1)Nc1nc(SCCN3CCOCC3)[nH]c(=O)c1C2c1cccs1 (configuration not stated)	32µM*	0%	-1%	-10%
O=C(CSc1ccc(-c2ccco2)nn1)c1cccc([N+](=O)[O-])c1	0%	11%[46.1 µM]	-1%	14µM*
CCOC(=O)c1cc(-c2ccccc2)n(-c2cccc(C(=O)Nc3ccc(OCC)cc3)c2)c1C	-12%	·	·	·
N[C@@H](Cc1cc(CP(=O)(O)O)cc(-c2ccccc2Cl)c1)C(=O)O	·	·	·	8.9µM*
CCOc1ccccc1NC(=O)C(c1ccccc1)N1CCN(C(=O)c2ccco2)CC1 (configuration not stated)	2%	6%	18%	·
CN(C)S(=O)(=O)c1ccc(Cl)c(NC(=O)CSc2nc3ccccc3c(=O)n2CCCN2CCOCC2)c1	0%	-13%[46.1 µM]	16%	8%
CC(=O)Nc1ccc(CCNC(=O)c2ccc3ccccc3c2O)cc1	25µM*	0%	3%	·
CC(C)(C)c1cc(C(=S)N2CCN(CCO)CC2)cc(C(C)(C)C)c1O	1%	1%	·	3.2µM*
CCCCc1ccc(CC(=O)NO)cc1	-2%	·	·	·
CSc1ccc(CNc2cccc3ccccc23)cc1	28µM*	-1%	16%	4%
Cc1cc(Br)cc2c(C(=O)OCC(=O)c3ccccc3)cc(-c3ccccc3)nc12	0%	·	·	·
CCN(CC)CCNC(=O)c1ccc(Cn2c(SCc3ccccc3)nc3cccnc32)cc1	4%	·	·	·
N#Cc1c(NC(=O)c2cnccn2)sc2c1CCCC2	2%	2%[46.1 µM]	-11%	25µM*
Cc1ccccc1N(C)C(=O)c1noc2c1COc1ccccc1-2	5%	·	·	·
CCOc1ccc(C(=O)CCC(=O)N(CC)CC(=O)NCc2cccs2)cc1	-3%	3%	2%	·
COc1ccc2[nH]c(=O)c(CN(Cc3ccco3)C(=O)c3ccccc3)cc2c1	?	-9%	-3%	-2%

Compound activity: PubChem BioAssay, National Center for Advancing Translational Sciences (NCATS)
